Test [1] has as its target Myc proto-oncogene protein (Homo sapiens) (UniProt P01106). As to the kind of experiment: ATG_Myc_CIS: Attagene CIS-FACTORIAL HepG2 Assay for human Myelocytomatosis (Myc) Proto-Oncogene Transcription Factor (AID 2282990). The note with it: HepG2, Attagene cis-reporter transcription factor activity; actives raise or lower the signal. The gist of the method:
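HepG2, transient MRTU transfection (cis promoters, endogenous TFs); 24 h dosing; TriZol RNA → oligo(dT) RT → PCR → 6-FAM primer extension → HpaI cut → CE. Bidirectional fit vs DMSO.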

The nature of test [2]: ATG_NF_kB_CIS: Attagene CIS-FACTORIAL HepG2 Assay for human Nuclear Factor Kappa B (NF-kB) (AID 2282991). The note with it: HepG2 Attagene cis-factorial NF-kB reporter mRNA; actives raise or lower the signal. The gist of the method:
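Fluorescence of labelled RT-PCR products separated by capillary electrophoresis gives reporter mRNA levels from transfected HepG2 cells exposed 24 h; values are fitted in both directions relative to DMSO.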

The nature of test [3]: ATG_NRF2_ARE_CIS: Attagene CIS-FACTORIAL HepG2 Assay for human Nuclear Factor Erythroid 2 Related Factor 2 (NFR2) response to Antioxidant Response Elements (ARE) (AID 2282992). The note with it: HepG2 Attagene ARE/NRF2 reporter, transcription factor activity; actives raise or lower the signal. The gist of the method:
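Multiplexed reporter mRNA profiling in HepG2 after a 24 h chemical exposure. Curves fitted in both directions relative to DMSO negative control.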

Test [4] in a line: ATG_Oct_MLP_CIS: Attagene CIS-FACTORIAL HepG2 Assay for human Octamer-Binding Transcription Factor (Oct) (AID 2282993). The settings on record: HepG2 Attagene cis-factorial Oct reporter, mRNA; actives raise or lower the signal. The gist of the method: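 Cells of the HepG2 line express promoter-controlled reporter sequences whose mRNA levels, after 24 h treatment, are measured by RT-PCR and capillary electrophoresis. Increases and decreases are scored relative to DMSO.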

For test [5], the target named is Cellular tumor antigen p53 (Homo sapiens) (UniProt P04637). As to the kind of experiment: ATG_p53_CIS: Attagene CIS-FACTORIAL HepG2 Assay for human p53 Transcription Factor (AID 2282994). The note with it: HepG2 p53 cis-element reporter, Attagene mRNA; actives raise or lower the signal. The method, boiled down: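 Multiplexed reporter mRNA assay in human HepG2 liver cells; cis-regulated units report endogenous factor activity. Values come from bidirectional curve fitting against DMSO negative control after 24 h treatment.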
Chain of Cellular tumor antigen p53 (Homo sapiens) (P04637 whole entry, looked up): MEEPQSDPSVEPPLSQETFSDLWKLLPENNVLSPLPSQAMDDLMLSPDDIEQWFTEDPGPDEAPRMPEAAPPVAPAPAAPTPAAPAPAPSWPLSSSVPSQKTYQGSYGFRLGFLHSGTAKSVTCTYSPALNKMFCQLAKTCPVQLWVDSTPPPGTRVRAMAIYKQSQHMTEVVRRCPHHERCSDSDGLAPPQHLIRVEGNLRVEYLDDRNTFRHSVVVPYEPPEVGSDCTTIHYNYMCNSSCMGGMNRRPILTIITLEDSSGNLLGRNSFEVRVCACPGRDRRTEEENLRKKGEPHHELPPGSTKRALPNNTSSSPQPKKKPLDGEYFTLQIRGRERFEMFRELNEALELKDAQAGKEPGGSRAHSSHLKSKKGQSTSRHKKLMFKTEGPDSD

The target in test [6] is human Peroxisome Proliferator-activated Receptor alpha (PPARa), PPARA (gene 5465) (UniProt Q07869). Kind of test: ATG_PPARa_TRANS: Attagene TRANS-FACTORIAL HepG2 Assay for human Peroxisome Proliferator-activated Receptor alpha (PPARa) (AID 2283001; active means hit-call score of the fitted dose curve at least 0.9, where 1 is the maximum;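 on AC50: potency for gain of reporter signal over DMSO so agonist or activator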). The method, boiled down:
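Reporter transcripts from GAL4-UAS units in transfected HepG2 were quantified 24 h after dosing. Detection used reverse transcription, PCR, fluorescent primer extension and capillary electrophoresis, with DMSO as baseline.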

The target in test [7] is human Peroxisome Proliferator-activated Receptor delta (PPARd), PPARD (gene 5467) (UniProt Q03181). Kind of test: ATG_PPARd_TRANS: Attagene TRANS-FACTORIAL HepG2 Assay for human Peroxisome Proliferator-activated Receptor delta (PPARd) (AID 2283002; active means hit-call score of the fitted dose curve at least 0.9, where 1 is the maximum). The method, boiled down:
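Transient HepG2 transfection (multiple GAL4-UAS RTUs, chimeric receptor-Gal4); 24 h dosing; total RNA → oligo(dT) RT → PCR → 6-FAM primer extension → HpaI cut → CE. Positive direction vs DMSO.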

Test [8] concerns the target Nuclear receptor subfamily 1 group I member 2 (Homo sapiens) (UniProt O75469). Kind of test: ATG_PXR_TRANS: Attagene TRANS-FACTORIAL HepG2 Assay for human Pregnane X Receptor (PXR) (AID 2283008; active means hit-call score of the fitted dose curve at least 0.9, where 1 is the maximum). The method, boiled down:
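Measures mRNA induction of a GAL4-UAS-driven reporter in human HepG2 cells transiently expressing PXR fused to Gal4, following 24 h treatment. DMSO served as negative control and baseline.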

Test [9] addresses human RAR-related Orphan Receptor beta (RORb), RORB (gene 6096) (UniProt Q92753). As to the kind of experiment: ATG_RORb_TRANS: Attagene TRANS-FACTORIAL HepG2 Assay for human RAR-related Orphan Receptor beta (RORb) (AID 2283010; active means hit-call score of the fitted dose curve at least 0.9, where 1 is the maximum). The method, boiled down: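 HepG2 cells were transiently transfected with multiplexed GAL4-UAS reporter units expressing chimeric nuclear receptor–GAL4 proteins, then dosed for 24 h. Reporter mRNA was quantified by RT-PCR with fluorescent labelling and capillary electrophoresis; gain of signal was fitted relative to DMSO.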

For test [10], the target named is human RAR-related Orphan Receptor gamma (RORg), RORC (gene 6097) (UniProt P51449). Kind of test: ATG_RORg_TRANS: Attagene TRANS-FACTORIAL HepG2 Assay for human RAR-related Orphan Receptor gamma (RORg) (AID 2283011; active means hit-call score of the fitted dose curve at least 0.9, where 1 is the maximum). The method, boiled down:
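First, HepG2 liver cells were transfected with GAL4-UAS-driven reporter constructs and the RORg-Gal4 fusion. Next, they were treated with chemical for 24 h. Finally, reporter mRNA was quantified by RT-PCR and capillary electrophoresis, with upward activity fitted against DMSO.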

Test [11] concerns the target Retinoic acid receptor RXR-alpha (Homo sapiens) (UniProt P19793). Kind of test: ATG_RXRa_TRANS: Attagene TRANS-FACTORIAL HepG2 Assay for human Retinoid X Receptor alpha (RXRa) (AID 2283012; active means hit-call score of the fitted dose curve at least 0.9, where 1 is the maximum). The method, boiled down: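 HepG2 cells transiently transfected with multiplexed GAL4-UAS reporter units and chimeric NR-GAL4 fusions, dosed 24 h. Reporter mRNA measured by RT-PCR, FAM labelling, HpaI digestion and capillary electrophoresis; gain-of-signal fitted relative to DMSO baseline.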

A short description of test [12]: BSK_3C_TissueFactor: BioMAP Diversity Plus: 3C Assay for Tissue Factor Biomarker Activity (AID 2282997). The settings on record: BioMAP 3C HUVEC, tissue factor biomarker readout; actives raise or lower the signal. The method, boiled down:
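ELISA read-out of Tissue Factor levels on human umbilical vein endothelium collected 24 h after chemical dosing. Gain or loss of signal was fitted relative to DMSO.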

Test [13] is described as follows: BSK_3C_uPAR: BioMAP Diversity Plus: 3C Assay for Urokinase-type plasminogen activator receptor (uPAR) Biomarker Activity (AID 2282998). The note with it: BioMAP 3C HUVEC, uPAR biomarker ELISA; actives raise or lower the signal. The gist of the method: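 Endothelial primary cells of human umbilical vein origin received test chemical; 24 h later uPAR was assayed by ELISA. Fitting was bidirectional, DMSO as negative control.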

Test [14] is described as follows: BSK_3C_VCAM1: BioMAP Diversity Plus: 3C Assay for Vascular cell adhesion molecule 1 (VCAM1) Biomarker Activity (AID 2282999). The settings on record: BioMAP 3C HUVEC, VCAM1 ELISA, cytokine-stimulated; actives raise or lower the signal. The gist of the method: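 Endothelial cells from human umbilical vein are treated with test chemical. At 24 h, VCAM-1 is measured by ELISA, and responses in either direction are fitted relative to DMSO.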
(In general: In an ELISA, binding on a coated surface is turned into a signal by an enzyme label.)

Test [15] can be described thus: BSK_4H_Eotaxin3: BioMAP Diversity Plus: 4H Assay for Eotaxin 3 Biomarker Activity (AID 2283000).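 On outcome: CCL26 protein level quantified by ELISA in parallel with SRB cytotoxicity check.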 The settings on record: primary human endothelial cells (HUVEC); actives raise or lower the signal. The method, boiled down: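 Chemicals were added to human umbilical vein endothelium cultures, and Eotaxin-3 was quantified by ELISA at 24 h. Values were derived by bidirectional fitting with DMSO serving as negative control and activity baseline.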

Read-out in test [16]: Intercellular Adhesion Molecule 1 (ICAM1), ICAM1 (gene 3383)
As to the kind of experiment: BSK_3C_ICAM1: BioMAP Diversity Plus: 3C Assay for Intercellular Adhesion Molecule 1 (ICAM1) Biomarker Activity (AID 2283003). The note with it: primary human endothelial cells (HUVEC); actives raise or lower the signal. The method, boiled down: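 Primary human umbilical vein endothelial cells in the BioMAP 3C system were exposed to chemicals for 24 h, then ICAM-1 was quantified by ELISA. Activity was fitted bidirectionally against the DMSO negative control baseline.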

Test [17] is described as follows: BSK_3C_Proliferation: Cell Proliferation Assessment in the BioMAP Diversity Plus: 3C Assay (AID 2283006).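 On AC50: potency may reflect either rise or fall in cell number versus DMSO.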 The note with it: primary human endothelial cells (HUVEC). The method, boiled down: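 Human umbilical vein endothelial cells were grown sub-confluent and exposed to chemical for 48 h, then fixed with 10% TCA and stained with 0.1% sulforhodamine B; absorbance at 560 nm gave relative cell number, fitted bidirectionally against DMSO baseline.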

For test [18], the target named is Peroxisome proliferator-activated receptor gamma (Homo sapiens) (UniProt P37231). As to the kind of experiment: ATG_PPARg_TRANS: Attagene TRANS-FACTORIAL HepG2 Assay for human Peroxisome Proliferator-activated Receptor-gamma (PPARg) (AID 2283007; active means hit-call score of the fitted dose curve at least 0.9, where 1 is the maximum). The method, boiled down:
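Twenty-four hours after chemical dosing of transiently transfected HepG2 cells, isolated RNA was converted to cDNA, reporter sequences amplified and 6-FAM-labelled, then HpaI-digested and analysed by capillary electrophoresis. Signal increase against DMSO was fitted.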

The target in test [19] is human Retinoic Acid Receptor gamma (RARg), RARG (gene 5916) (UniProt P13631). As to the kind of experiment: ATG_RARg_TRANS: Attagene TRANS-FACTORIAL HepG2 Assay for human Retinoic Acid Receptor gamma (RARg) (AID 2283009; active means hit-call score of the fitted dose curve at least 0.9, where 1 is the maximum). The method, boiled down:
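HepG2 cells transiently transfected with multiplexed reporter units expressing chimeric RARg-GAL4 and GAL4-UAS-driven reporters; 24 h compound exposure. Reporter mRNA quantified by RT-PCR with fluorescent labelling and capillary electrophoresis; gain-of-signal fitted relative to DMSO baseline.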

Inconclusive results are not listed. Calls of active or inactive are those of the source. How the source made its calls, unless noted: active means hit-call score of the fitted dose curve at least 0.9, where 1 is the maximum; inactive means score below 0.9.

Chain of human RAR-related Orphan Receptor beta (RORb), RORB (gene 6096) (Q92753 whole entry, looked up, the tested form may be a part): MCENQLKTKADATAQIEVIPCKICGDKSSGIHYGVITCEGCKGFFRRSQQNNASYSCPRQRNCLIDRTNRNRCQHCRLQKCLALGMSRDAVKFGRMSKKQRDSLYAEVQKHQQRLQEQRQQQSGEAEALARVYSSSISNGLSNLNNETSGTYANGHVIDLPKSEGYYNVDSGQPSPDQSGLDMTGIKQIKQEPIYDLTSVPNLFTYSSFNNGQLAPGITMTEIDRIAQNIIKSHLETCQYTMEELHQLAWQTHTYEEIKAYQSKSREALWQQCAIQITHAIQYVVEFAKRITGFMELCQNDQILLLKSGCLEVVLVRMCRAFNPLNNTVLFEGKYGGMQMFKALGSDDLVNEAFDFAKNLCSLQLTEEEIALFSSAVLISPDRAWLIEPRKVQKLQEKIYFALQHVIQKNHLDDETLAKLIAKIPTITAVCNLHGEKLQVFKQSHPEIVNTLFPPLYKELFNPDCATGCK
Chain of Myc proto-oncogene protein (Homo sapiens) (P01106 whole entry, looked up): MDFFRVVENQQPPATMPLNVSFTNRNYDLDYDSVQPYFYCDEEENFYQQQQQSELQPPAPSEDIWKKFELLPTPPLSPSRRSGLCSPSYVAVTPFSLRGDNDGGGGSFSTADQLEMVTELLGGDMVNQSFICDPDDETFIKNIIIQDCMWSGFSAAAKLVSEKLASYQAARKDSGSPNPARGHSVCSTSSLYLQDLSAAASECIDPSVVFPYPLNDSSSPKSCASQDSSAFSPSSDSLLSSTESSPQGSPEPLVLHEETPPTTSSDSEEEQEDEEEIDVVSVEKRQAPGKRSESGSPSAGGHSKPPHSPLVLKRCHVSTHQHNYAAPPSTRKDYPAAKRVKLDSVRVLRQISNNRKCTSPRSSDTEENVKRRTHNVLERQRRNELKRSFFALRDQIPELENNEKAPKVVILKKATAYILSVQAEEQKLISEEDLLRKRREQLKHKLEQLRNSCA
Chain of Nuclear receptor subfamily 1 group I member 2 (Homo sapiens) (O75469 whole entry, looked up, the tested form may be a part): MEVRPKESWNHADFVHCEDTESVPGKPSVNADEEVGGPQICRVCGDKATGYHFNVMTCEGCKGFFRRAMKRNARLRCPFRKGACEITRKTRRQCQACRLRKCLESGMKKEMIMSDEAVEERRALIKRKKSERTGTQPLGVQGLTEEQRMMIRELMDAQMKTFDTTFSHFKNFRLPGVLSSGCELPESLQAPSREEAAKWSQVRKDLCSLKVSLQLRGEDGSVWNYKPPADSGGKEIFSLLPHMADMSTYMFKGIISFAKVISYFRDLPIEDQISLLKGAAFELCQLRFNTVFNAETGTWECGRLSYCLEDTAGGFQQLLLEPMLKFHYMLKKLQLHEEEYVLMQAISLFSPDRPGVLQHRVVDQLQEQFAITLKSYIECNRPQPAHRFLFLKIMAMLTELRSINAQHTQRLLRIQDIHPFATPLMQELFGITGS
Chain of Peroxisome proliferator-activated receptor gamma (Homo sapiens) (P37231 whole entry, looked up): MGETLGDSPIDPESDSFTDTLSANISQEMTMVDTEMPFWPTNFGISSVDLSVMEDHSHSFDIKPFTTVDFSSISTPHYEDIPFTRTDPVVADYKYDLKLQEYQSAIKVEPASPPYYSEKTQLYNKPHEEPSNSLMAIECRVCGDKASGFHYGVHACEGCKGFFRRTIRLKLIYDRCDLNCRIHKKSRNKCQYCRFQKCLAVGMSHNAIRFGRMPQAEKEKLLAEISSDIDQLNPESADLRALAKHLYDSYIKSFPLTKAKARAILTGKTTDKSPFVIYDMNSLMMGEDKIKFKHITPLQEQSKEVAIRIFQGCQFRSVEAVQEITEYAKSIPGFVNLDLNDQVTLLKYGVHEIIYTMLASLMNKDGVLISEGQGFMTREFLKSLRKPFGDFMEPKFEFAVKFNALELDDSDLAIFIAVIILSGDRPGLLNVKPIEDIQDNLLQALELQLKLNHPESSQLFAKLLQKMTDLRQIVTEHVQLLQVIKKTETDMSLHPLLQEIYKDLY
Chain of Retinoic acid receptor RXR-alpha (Homo sapiens) (P19793 whole entry, looked up, the tested form may be a part): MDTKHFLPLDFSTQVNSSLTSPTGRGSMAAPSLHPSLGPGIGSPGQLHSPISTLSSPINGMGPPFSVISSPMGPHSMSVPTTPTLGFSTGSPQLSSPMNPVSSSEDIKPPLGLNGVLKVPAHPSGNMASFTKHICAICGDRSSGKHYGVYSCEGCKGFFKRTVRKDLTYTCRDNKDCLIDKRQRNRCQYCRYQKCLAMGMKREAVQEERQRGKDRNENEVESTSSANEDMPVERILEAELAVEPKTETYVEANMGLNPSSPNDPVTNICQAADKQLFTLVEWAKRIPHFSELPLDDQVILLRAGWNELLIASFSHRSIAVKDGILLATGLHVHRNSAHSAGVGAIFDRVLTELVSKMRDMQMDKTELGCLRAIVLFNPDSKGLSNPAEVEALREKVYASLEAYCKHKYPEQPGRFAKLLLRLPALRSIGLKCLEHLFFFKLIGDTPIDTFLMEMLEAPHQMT
Chain of human Peroxisome Proliferator-activated Receptor alpha (PPARa), PPARA (gene 5465) (Q07869 whole entry, looked up, the tested form may be a part): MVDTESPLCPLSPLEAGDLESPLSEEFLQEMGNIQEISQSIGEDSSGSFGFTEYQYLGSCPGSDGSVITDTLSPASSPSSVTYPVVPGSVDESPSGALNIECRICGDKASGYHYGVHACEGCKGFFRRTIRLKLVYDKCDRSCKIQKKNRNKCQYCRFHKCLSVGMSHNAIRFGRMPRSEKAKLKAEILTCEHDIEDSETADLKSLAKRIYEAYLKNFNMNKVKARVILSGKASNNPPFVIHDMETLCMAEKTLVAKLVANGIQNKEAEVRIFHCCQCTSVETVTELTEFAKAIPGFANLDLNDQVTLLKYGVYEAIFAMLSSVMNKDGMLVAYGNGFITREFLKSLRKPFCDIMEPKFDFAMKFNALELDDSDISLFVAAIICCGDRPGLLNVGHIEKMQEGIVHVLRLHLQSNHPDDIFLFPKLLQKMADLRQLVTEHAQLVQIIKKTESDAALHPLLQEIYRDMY
Chain of human Peroxisome Proliferator-activated Receptor delta (PPARd), PPARD (gene 5467) (Q03181 whole entry, looked up, the tested form may be a part): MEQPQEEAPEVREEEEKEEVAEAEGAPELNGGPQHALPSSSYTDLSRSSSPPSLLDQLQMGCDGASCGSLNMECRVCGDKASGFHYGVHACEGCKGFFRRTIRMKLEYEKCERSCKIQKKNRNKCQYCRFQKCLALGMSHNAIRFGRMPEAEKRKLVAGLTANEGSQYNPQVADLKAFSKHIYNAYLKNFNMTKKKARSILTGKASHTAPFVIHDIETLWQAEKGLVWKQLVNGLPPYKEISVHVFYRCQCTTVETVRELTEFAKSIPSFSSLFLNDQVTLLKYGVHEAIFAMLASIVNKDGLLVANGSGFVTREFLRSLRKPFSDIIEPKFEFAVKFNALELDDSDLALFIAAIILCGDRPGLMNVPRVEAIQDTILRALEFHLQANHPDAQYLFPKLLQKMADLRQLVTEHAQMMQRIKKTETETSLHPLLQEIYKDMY
Chain of human RAR-related Orphan Receptor gamma (RORg), RORC (gene 6097) (P51449 whole entry, looked up, the tested form may be a part): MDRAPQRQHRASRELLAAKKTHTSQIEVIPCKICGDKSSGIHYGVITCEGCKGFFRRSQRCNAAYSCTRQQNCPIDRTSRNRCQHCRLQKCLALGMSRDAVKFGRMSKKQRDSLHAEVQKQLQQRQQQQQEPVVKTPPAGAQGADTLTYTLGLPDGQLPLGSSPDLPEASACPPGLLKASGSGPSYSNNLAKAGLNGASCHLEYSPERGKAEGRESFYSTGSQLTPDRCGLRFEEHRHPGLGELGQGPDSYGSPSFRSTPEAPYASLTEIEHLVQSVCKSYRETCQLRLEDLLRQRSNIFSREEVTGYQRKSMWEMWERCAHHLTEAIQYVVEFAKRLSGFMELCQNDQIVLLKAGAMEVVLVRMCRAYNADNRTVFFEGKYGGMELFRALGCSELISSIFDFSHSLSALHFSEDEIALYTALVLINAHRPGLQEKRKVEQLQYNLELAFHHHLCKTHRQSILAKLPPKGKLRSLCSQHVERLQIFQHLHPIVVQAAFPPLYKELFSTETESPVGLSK
Chain of human Retinoic Acid Receptor gamma (RARg), RARG (gene 5916) (P13631 whole entry, looked up, the tested form may be a part): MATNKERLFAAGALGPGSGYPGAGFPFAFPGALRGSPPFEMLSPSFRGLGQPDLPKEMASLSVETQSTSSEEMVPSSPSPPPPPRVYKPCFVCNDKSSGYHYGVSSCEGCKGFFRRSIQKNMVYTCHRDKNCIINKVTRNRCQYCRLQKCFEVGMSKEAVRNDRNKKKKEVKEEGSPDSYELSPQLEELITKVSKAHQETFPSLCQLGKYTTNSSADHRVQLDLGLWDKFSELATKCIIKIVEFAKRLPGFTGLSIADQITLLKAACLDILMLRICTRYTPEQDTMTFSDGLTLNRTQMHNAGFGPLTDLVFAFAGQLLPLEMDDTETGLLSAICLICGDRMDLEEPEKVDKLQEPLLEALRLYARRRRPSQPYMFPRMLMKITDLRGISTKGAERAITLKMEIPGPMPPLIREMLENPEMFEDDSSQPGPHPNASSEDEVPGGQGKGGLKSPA

In the case of `Cc1cc(Cl)ccc1O[C@H](C)C(=O)O`, the outcome in test [1], in [2], in test [3], in test [4], in test [5] and in [6] was inactive. Moreover, the compound was classed as inactive in [7], in test [8] and in [9].
With `COc1ccc(C=O)cc1`, the call in test [1], in [2], in [3], in test [4], in test [5] and in test [6] was inactive. Moreover, the call in [7], in test [9], in test [10] and in [11] was inactive.
For orientation: AC50 means the midpoint of the concentration-response curve, whichever way the signal moves. Turning to `C(=NC1CCCCC1)=NC1CCCCC1`, the compound was classed as inactive in [1], in test [2], in test [3], in test [5], in test [18] and in [8]. The outcome in test [11] was inactive. Also, the AC50 is 5.24 µM (active) in test [4]; 34 µM (active) in test [12]; 9.69 µM (active) in test [13]; 30.3 µM (active) in test [14]; 6.27 µM (active) in [15]; 29.6 µM (active) in test [16]. In [17], the AC50 is 28.6 µM (active).
As to `COc1ccccc1OC`, the result in [1], in test [2], in test [3], in test [4], in test [5] and in test [6] was inactive. Also, the outcome in test [7], in test [18], in [8], in [9], in test [10] and in test [11] was inactive.
Regarding `COP(=O)(OC)OC`, the outcome in test [1], in test [2], in test [3], in test [4], in test [5] and in test [6] was inactive. In addition, the result in [8], in test [9] and in test [10] was inactive.
`CCOP(=S)(OCC)SCCS(=O)(=O)CC`: the call in test [1], in test [2], in [4], in [5], in [12] and in test [13] was inactive. The outcome in test [14], in [15], in [16], in test [17] and in test [11] was inactive. Moreover, the figures for the AC50 in test [3] and in [8] were 19 µM (active) and 7.88 µM (active), respectively.
Take `C=CC#N`: the compound was called inactive in test [1], in test [2], in [4], in [5], in test [6] and in [18]. Further, the AC50 in [3] was 119 µM (active).
With `Cn1sc(Cl)cc1=O`, the outcome in test [1], in test [4], in [5], in test [13], in [16] and in test [18] was inactive. Further, the result in test [19] and in test [11] was inactive. The concentration at half-maximal activity (AC50) in test [2] is 139 µM (active); in test [3], 135 µM (active); in test [12], 16.2 µM (active); in test [14], 36.1 µM (active); in [15], 28.2 µM (active); in test [17], 13.7 µM (active).
Take `Clc1nc(Cl)nc(Cl)n1`: the result in test [1], in [2], in [3], in [4], in test [5] and in [6] was inactive. The outcome in test [7] and in test [11] was inactive.
In the case of `Clc1ccc(COC(Cn2ccnc2)c2ccc(Cl)cc2Cl)cc1` (stereo unspecified), the compound was called inactive in [1], in test [2], in test [4], in test [5], in [7] and in test [11]. Further, the half-maximal activity concentration (AC50) was 6.8 µM (active) in test [3], 0.0853 µM (active) in [6], 4.84 µM (active) in test [18] and 0.44 µM (active) in test [8].

(Values after PubChem BioAssay (EPA / NIEHS).)
